In PubChem BioAssay AID624296 (National Center for Advancing Translational Sciences (NCATS), 2012):
About 9,900 (2.8%) of roughly 350,000 compounds were called active. Not shown: some 15% with an inconclusive outcome. This excerpt belongs to a sample that is enriched for actives. Values without a mark were called inactive. The call rests on the fitted dose curve; in most records, active means well fitted activation curve with a large enough effect; inconclusive means small, poorly fitted or top-dose-only effect; inactive means no such curve, though single readings can be large or run the other way.

Experiment: A quantitative high throughput screen for small molecules that induce DNA re-replication in MCF 10a normal breast cells. Further: nearly all actives have a fitted effect of over 50% in size. On activity, positive = re-replication: % of control where 0% means no effect.
Details: MCF 10A DNA re-replication, Hoechst nuclear intensity, 48 h; series mostly up to 46.1 µM; activity, positive = re-replication: at the top concentration
Potency means the concentration at half of the fitted maximal effect.

In order of rising “activity, positive = re-replication” value:
1. CC(=O)c1cccc(OCC(=O)OCC(=O)Nc2cc(S(=O)(=O)N3CCCCC3)ccc2C)c1  -31.7%
2. O=C(c1cn(-c2ccccc2)nc1-c1cc2ccccc2oc1=O)N1CCOCC1  -18.8%
3. S=c1[nH]c(-c2cccs2)cn1-c1ccccc1  -13.1%
4. CC(Sc1nnc(C2CC2)n1C1CC1)C(=O)Nc1ccc(C(N)=O)cc1 (configuration not stated)  -7.91%
5. COc1ccc(/C=C/C(=O)OCC(=O)NC2CCCCCC2)cc1OC  -3.09%
6. Cc1cccc(OCc2nnc(SCn3nnc4ccccc4c3=O)o2)c1  -2.7%
7. COc1ccc(CNC(=O)COC(=O)c2ccc(C)c(S(=O)(=O)N3CCOCC3)c2)cc1OC  -1.75%
8. COc1cccc(NC(=O)CSc2nnc(C3CCCCC3)n2N)c1  -0.852%
9. CCN1C[C@@H]2[C@@H]3C(=O)N(C)C(=O)[C@@H]3[C@](C)(C1=O)N2C(=O)c1ccccc1  -0.605%
10. CCC(C(=O)NC1CCCCC1)N(C(=O)c1snc(C(N)=O)c1N)c1ccc(OC)cc1OC (configuration not stated)  -0.467%
11. NCCN1CCN2C(=O)CN(C(=O)c3ccccc3)CC12 (configuration not stated)  0.947%
12. CCCn1nc(C(=O)OCc2nc(N)nc(Nc3ccccc3C)n2)c2ccccc2c1=O  1.2%
13. O=C(NCc1cccnc1)c1cccnc1Sc1ccc(Cl)cc1  1.68%
14. CSc1ncccc1C(=O)NC1CCCCCC1  1.92%
15. COc1ccc(N(C(=O)c2snc(C(N)=O)c2N)C(C(=O)NC2CCCC2)c2ccco2)cc1OC (configuration not stated)  4.32%
16. O=C(CSc1nc2[nH]c(=O)[nH]c(=O)c2s1)Nc1cccc(F)c1  8.68%
17. Cc1cccc2c1N(CC(=O)OC(C)C)C(=O)C2=O  10.9%
18. CC(C)(C)OC(=O)NCCCCCNC(=O)c1[nH]cnc1C(=O)Nc1nccs1  11.1%
19. C=CC[C@H](CC(=O)NCCO)C(=O)N[C@@H](COC(=O)[C@@H](CC=C)Cc1ccc(F)cc1)Cc1c[nH]c2ccccc12  11.8%
20. CC(C)OC(=O)CN1C(=O)c2ccccc2C1=O  14.7%
21. O=C1c2ccccc2C(=O)N1CCC#Cc1ccc2cc(C3(O)CCCCC3)oc(=O)c2c1  28.8%

With `Cc1cccc(OCc2nnc(SCc3nc4cc(C(F)(F)F)ccc4c(=O)[nH]3)o2)c1` the Potency was 5.8 µM (active).
In the case of `CC(C)OC(=O)CN1C(=O)C(=O)c2ccccc21`, the Potency is reported as 23.1 µM (active).
With `O=c1oc2ccccc2cc1-c1cn(-c2ccccc2)c(=S)[nH]1` the Potency was 5.8 µM (active).
With `O=C(NC1CCCCCC1)c1cccnc1Sc1ccc(Cl)cc1` the Potency was 18.4 µM (active).
In the case of `COc1ccc(N(C(=O)c2snc(C(N)=O)c2N)C(C(=O)NC2CCCC2)c2ccc(C)o2)c(OC)c1` (configuration not stated), the Potency is reported as 20.6 µM (active).

Work on `Cc1cc(C)cc(OCc2nnc(SCC(=O)Nc3ccccc3)o2)c1` yielded an activity, positive = re-replication of -182% [at 0.0737 µM].
